Unmarked numbers belong to inactive results. Some of the results follow. The source made the active and inactive calls.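 The calls were made as follows, unless noted: active = inhibition above the hit cutoff set in the earlier primary screen (cut at about 27% in these data); inactive = the rest.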

The results in this text go back to PubChem BioAssay.

The target of test [1] is Protein phosphatase methylesterase 1 (Homo sapiens) (UniProt Q9Y570). Briefly: human PME-1 methylesterase inhibition confirmation – biochemical, fluorescence polarization, FP-Rh probe, triplicate (AID 2171).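 Also: 0% = enzyme with DMSO and 100% = wells lacking PME-1.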 The settings on record: recombinant PME-1, FP-Rh probe fluorescence polarization; at 5.9 µM; hits give high values.
Chain of Protein phosphatase methylesterase 1 (Homo sapiens) (Q9Y570 whole entry, looked up, the tested form may be a part): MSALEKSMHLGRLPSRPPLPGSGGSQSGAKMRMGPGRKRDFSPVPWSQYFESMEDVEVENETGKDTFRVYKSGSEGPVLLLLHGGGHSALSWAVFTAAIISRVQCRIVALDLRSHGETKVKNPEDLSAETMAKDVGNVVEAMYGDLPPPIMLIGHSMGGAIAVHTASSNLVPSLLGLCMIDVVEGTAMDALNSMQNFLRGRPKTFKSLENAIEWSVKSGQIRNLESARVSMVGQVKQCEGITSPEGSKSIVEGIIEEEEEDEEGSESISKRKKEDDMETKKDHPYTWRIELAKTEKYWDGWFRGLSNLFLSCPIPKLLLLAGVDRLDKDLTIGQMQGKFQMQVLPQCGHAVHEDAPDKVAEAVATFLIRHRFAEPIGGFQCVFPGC
Test [2] deals with Nuclear receptor coactivator 3 (Homo sapiens) (UniProt Q9Y6Q9). Briefly: NCOA3 GAL4-fusion reporter inhibition – cell-based, luminescence, quadruplicate, confirmation (AID 588792;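 active = mean inhibition over 43.08%, the solvent-only control mean plus 3 SD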;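 also: 0% = DMSO treated cells and 100% = gossypol at 36 µM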). The settings on record: HEK293 GAL4-SRC3 luciferase reporter, at 3.6 µM, hits give high values.
In test [3] the test system is transactivating tegument protein VP16 (Human herpesvirus 1), Gal4-VP16 luciferase reporter. Briefly: repression of VP16-driven luciferase reporter – cell-based, luminescence, high throughput, counter-screen for SRC3 inhibitor project (AID 588794; in the data active = inhibition above about 30%). Particulars: mammalian cells, at 3.6 µM, hits give high values.
Test [4] has as its target Nuclear receptor coactivator 1 (Homo sapiens) (UniProt Q15788). Briefly: NCOA1 GAL4-fusion reporter inhibition – cell-based, luminescence, quadruplicate, confirmation (AID 588820;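 active = mean inhibition above 46.68%, the untreated control wells mean plus 3 SD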;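 also: 0% = DMSO wells and 100% = gossypol 36 µM treated wells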). The settings on record: HEK293 GAL4-SRC1 luciferase reporter, at 3.6 µM, hits give high values.
Test [5] in a line: repression of VP16-driven luciferase reporter – cell-based, luminescence, high throughput, counter-screen for SRC1 inhibitor project (AID 588824; in the data active = inhibition above about 25%). The settings on record: cell-based VP16 transactivation luciferase luminescence; at 3.6 µM; hits give high values.
Test [6] is described as follows: StAR promoter reporter inhibitors, counter-screen for LRH-1 inverse agonist project, cell-based, luminescence, high throughput (AID 651611; in the data active = inhibition above about 28%). The settings on record: StAR promoter luciferase reporter counterscreen, at 3.6 µM, hits give high values.
Test [7] addresses Nuclear receptor subfamily 5 group A member 2 (Homo sapiens) (UniProt O00482). Briefly: NR5A2 activity suppression in reporter cells – cell-based, luminescence, confirmation (AID 651613; in the data active = inhibition above about 42%;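 also: HEK293T cells co-transfected with LRH-1 and StAR promoter luciferase reporter; 0% = vehicle wells and 100% = parental cells lacking receptor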). Particulars: cell-based LRH-1 luciferase reporter, inverse agonism; at 3.6 µM; hits give high values.
Test [8] deals with Steroidogenic factor 1 (Homo sapiens) (UniProt Q13285). Briefly: inverse agonism at SF1 nuclear receptor – cell-based, luminescence, high throughput, counter-screen for LRH-1 inverse agonist project (AID 651614; in the data active = inhibition above about 44%;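 also: cells cotransfected with StAR promoter reporter and SF1 expression vector; 0% = vehicle on cells with receptor and 100% = vehicle on cells lacking receptor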). The settings on record: cell-based SF1 luciferase reporter, at 3.6 µM, hits give high values.
Chain of Steroidogenic factor 1 (Homo sapiens) (Q13285 whole entry, looked up, the tested form may be a part): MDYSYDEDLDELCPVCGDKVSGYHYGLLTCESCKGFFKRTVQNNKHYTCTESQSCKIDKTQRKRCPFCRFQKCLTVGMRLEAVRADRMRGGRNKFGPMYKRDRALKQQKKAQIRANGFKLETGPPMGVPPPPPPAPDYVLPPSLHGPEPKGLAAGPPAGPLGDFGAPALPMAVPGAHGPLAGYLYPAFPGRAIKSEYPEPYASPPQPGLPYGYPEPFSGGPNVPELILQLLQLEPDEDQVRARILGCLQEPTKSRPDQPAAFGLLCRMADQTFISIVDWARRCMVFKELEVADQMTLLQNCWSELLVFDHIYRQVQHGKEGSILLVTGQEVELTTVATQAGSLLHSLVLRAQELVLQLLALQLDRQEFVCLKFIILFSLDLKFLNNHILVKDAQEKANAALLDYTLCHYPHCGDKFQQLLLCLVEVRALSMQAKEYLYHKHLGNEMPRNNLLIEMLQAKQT
The nature of test [9]: compounds suppressing VP16-driven luciferase signal – cell-based, luminescence, high throughput, counter-screen for LRH-1 inverse agonist project (AID 651615; in the data active = inhibition above about 33%). The settings on record: Gal4-VP16 luciferase reporter cells, at 3.6 µM, hits give high values.
For test [10], the system named is transactivating tegument protein VP16 (Human herpesvirus 1). Briefly: compounds suppressing VP16-driven luciferase signal – cell-based, luminescence, single concentration, counter-screen for SRC2 inhibitor project (AID 652007; in the data active = inhibition above about 36%). The settings on record: cell-based VP16 transactivation luciferase reporter, at 8.9 µM, hits give high values.
For test [11], the target named is Nuclear receptor coactivator 2 (Homo sapiens) (UniProt Q15596). Briefly: inhibition of GAL4-SRC2 driven luciferase expression – cell-based, luminescence, HEK293, triplicate, confirmation (AID 652008;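 active = mean inhibition above 46.5%, the solvent-only control mean plus 3 SD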;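 also: 0% = DMSO-treated cells and 100% = Gossypol at 36 µM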). Particulars: HEK293 GAL4-SRC2 luciferase reporter, at 8.9 µM, hits give high values.
Chain of Nuclear receptor coactivator 2 (Homo sapiens) (Q15596 whole entry, looked up, the tested form may be a part): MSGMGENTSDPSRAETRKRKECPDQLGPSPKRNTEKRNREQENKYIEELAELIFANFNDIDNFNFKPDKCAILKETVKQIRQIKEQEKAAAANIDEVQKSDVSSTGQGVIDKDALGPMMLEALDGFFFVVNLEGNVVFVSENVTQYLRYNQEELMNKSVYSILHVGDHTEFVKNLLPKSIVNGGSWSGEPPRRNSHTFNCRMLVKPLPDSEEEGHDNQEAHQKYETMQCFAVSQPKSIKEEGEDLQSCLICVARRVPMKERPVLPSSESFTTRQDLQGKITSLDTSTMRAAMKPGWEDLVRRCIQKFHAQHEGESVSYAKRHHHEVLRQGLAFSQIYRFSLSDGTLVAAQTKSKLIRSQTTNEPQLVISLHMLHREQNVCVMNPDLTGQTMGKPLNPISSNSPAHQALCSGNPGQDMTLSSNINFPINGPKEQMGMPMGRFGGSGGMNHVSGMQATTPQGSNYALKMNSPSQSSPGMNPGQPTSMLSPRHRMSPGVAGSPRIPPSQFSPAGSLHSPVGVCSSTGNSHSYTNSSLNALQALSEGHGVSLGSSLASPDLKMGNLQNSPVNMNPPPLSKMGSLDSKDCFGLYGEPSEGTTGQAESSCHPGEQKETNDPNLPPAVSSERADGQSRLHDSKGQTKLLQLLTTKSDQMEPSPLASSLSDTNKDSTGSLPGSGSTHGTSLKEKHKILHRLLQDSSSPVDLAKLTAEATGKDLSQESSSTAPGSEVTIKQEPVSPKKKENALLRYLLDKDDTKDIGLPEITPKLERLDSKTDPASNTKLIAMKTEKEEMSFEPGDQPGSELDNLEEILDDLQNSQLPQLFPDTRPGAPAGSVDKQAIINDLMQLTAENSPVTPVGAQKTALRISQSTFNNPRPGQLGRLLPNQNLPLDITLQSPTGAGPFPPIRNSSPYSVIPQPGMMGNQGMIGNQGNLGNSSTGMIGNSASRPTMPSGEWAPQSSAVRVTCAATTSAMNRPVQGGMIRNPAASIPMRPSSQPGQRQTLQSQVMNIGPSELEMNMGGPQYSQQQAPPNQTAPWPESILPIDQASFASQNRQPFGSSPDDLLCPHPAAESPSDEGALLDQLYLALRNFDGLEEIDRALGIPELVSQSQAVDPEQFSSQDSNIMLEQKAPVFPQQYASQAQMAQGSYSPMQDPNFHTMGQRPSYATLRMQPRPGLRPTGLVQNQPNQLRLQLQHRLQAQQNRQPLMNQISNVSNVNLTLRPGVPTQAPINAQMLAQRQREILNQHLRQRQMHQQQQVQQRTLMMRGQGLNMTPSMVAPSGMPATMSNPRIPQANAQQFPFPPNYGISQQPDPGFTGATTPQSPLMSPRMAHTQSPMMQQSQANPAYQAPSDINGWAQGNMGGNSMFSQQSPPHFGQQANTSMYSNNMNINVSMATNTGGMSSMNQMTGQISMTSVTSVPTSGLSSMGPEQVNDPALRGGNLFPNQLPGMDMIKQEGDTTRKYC
Test [12] addresses Oxytocin receptor (Homo sapiens) (UniProt P30559). Briefly: oxytocin receptor activation, retest of hits – fluorescence, CHO-OTR cells, triplicate, confirmation (AID 434963;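 active = mean activation above about 20% derived from the earlier single-dose screen, limit read from the data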;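 also: peak over minimum fluorescence ratio per well during a 100 second FLIPR read; 0% = DMSO alone and 100% = oxytocin high control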). The settings on record: Fluo-8 calcium fluorescence, agonist, at 3 µM, hits give high values.
Test [13] concerns the target Vasopressin V1a receptor (Homo sapiens) (UniProt P37288). Briefly: activators of vasopressin V1R in CHO cells – cell-based, triplicate, fluorescence, counter-screen for OXTR agonist project (AID 434991;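 active = mean activation over triplicate exceeds the hit threshold set in the earlier primary screen, cut at about 20% in these data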;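 also: peak over basal fluorescence ratio within a 100 second read; 0% = DMSO alone and 100% = 3 nM vasopressin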). Particulars: Fluo-8 calcium fluorescence, at 3 µM, hits give high values.
For test [14], the target named is Insulin-degrading enzyme (Homo sapiens) (UniProt P14735). Briefly: cellular IDE Abeta-cleavage inhibition – fluorescence polarization, HEK cells, FAbetaB substrate, confirmation (AID 435028;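 active = mean inhibition across triplicate wells above the cutoff set by the earlier primary insulin-degrading enzyme screen, cut at about 16% in these data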;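 also: 0% = DMSO wells and 100% = 60 µM reference IDE inhibitor Ii1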). The settings on record: at 5.59 µM, hits give high values.
Test [15] can be described thus: HEK cell viability loss – luminescence, cytotoxicity control for IDE inhibitor project (AID 449730; in the data active = inhibition above about 22%;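 also: 0% = vehicle wells and 100% = reference cytotoxic drug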). The settings on record: HEK293 cytotoxicity, ATP luminescence; at 5.59 µM; hits give high values.
Test [16] deals with Serine protease HTRA1 (Homo sapiens) (UniProt Q92743). Briefly: confirming inhibition of human HTRA1 – biochemical, fluorescence polarization, confirmation (AID 540248;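 active = mean inhibition over three repeats above a set limit taken from the earlier primary screen, cut at about 37% in these data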;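 also: 0% = HTRA1 with DMSO and 100% = wells lacking HTRA1; inhibitors block probe binding so polarization drops and inhibition rises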). Particulars: recombinant HTRA1, FP-rhodamine activity-based probe, at 5.96 µM, hits give high values.

Chain of Nuclear receptor subfamily 5 group A member 2 (Homo sapiens) (O00482 whole entry, looked up): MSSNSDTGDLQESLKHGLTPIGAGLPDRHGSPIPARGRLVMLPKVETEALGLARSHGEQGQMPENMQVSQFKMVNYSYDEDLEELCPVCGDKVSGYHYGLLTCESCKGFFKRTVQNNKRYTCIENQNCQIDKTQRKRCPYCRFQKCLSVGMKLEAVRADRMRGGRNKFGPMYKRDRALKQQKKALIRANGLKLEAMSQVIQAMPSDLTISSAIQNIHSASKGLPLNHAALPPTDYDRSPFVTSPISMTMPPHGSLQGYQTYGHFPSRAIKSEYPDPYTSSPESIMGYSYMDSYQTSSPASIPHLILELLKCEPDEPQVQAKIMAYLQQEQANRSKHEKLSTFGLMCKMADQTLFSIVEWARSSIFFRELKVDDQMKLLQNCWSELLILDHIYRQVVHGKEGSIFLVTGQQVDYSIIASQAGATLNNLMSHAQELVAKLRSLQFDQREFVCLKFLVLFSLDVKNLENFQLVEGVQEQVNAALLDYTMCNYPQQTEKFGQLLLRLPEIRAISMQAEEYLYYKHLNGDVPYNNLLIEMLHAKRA
Chain of Nuclear receptor coactivator 1 (Homo sapiens) (Q15788 whole entry, looked up, the tested form may be a part): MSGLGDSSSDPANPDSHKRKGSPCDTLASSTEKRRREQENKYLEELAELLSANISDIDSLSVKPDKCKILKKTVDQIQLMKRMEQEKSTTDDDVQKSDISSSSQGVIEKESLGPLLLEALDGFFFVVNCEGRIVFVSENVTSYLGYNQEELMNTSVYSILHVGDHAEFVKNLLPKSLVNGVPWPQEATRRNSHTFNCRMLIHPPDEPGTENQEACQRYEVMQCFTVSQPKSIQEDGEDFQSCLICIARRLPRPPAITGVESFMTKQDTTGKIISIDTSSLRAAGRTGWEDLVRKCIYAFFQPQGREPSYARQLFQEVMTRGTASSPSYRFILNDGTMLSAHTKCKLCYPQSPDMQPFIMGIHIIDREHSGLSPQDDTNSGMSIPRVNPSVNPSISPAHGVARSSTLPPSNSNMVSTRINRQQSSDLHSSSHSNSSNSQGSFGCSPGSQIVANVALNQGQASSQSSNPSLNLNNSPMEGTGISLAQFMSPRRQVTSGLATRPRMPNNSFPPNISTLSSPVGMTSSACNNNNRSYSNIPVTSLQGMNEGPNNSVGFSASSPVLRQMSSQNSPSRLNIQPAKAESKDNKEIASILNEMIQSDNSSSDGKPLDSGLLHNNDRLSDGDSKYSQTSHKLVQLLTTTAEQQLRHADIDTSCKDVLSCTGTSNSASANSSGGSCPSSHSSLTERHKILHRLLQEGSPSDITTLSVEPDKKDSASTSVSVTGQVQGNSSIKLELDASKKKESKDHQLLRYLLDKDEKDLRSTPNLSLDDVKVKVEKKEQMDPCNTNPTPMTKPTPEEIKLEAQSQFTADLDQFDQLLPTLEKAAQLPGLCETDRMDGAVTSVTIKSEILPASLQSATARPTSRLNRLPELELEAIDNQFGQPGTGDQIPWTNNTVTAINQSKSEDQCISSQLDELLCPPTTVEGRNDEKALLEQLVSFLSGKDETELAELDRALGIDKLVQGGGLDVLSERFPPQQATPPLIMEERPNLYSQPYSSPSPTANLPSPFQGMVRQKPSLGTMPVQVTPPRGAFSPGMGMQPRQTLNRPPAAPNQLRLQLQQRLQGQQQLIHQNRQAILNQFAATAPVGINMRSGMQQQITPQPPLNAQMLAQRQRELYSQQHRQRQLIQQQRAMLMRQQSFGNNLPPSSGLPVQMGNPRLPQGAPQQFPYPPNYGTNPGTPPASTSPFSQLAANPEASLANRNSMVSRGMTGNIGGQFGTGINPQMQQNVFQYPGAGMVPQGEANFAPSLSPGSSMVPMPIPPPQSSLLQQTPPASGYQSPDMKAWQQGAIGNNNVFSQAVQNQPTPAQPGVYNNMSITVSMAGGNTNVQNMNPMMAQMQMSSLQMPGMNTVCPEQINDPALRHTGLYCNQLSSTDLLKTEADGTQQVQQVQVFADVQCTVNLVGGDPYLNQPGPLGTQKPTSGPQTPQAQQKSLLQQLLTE
Chain of Vasopressin V1a receptor (Homo sapiens) (P37288 whole entry, looked up): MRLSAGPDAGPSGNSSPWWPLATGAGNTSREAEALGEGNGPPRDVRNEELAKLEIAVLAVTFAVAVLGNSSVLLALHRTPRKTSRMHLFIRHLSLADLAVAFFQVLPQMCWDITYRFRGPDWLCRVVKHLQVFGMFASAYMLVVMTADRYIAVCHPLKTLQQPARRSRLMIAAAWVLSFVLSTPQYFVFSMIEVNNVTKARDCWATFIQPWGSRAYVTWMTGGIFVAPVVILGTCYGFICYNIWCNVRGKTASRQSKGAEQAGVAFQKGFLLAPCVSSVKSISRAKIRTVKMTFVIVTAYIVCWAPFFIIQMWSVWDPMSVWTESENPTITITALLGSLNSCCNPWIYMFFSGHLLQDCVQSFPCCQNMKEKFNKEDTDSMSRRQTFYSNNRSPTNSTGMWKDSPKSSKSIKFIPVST

For `O=c1cc(N2CCCCC2)c(-c2ccccc2)nn1Cc1c(Cl)cccc1Cl`, the inhibition in test [1] is 25.3%.

As for `CCC(=Nc1ccc(N)cc1)C1=C(O)C(C(=O)OC)C(C)(C)CC1=O` (stereo not drawn), in [1], the inhibition is 2.34%.

On to `CCOC(=O)c1c(C)[nH]c(C)c1S(=O)(=O)N(C)CC(=O)Nc1cc(C)ccc1OC`, for which the inhibition in test [1] was 24.4%.

As for `Cc1cc(-c2nnc(SCC(=O)Nc3nc(-c4ccc(Cl)cc4)cs3)o2)no1`, the inhibition in [1] was -22.5%.

For `CC(=O)Oc1ccc2c(c1)Oc1cc(OC(C)=O)ccc1C21OC(=O)c2ccccc21`, the inhibition in test [1] is 148% (active).

`O=C(CSc1nnc(SCc2ccccc2Cl)s1)N/N=C/c1c[nH]c2ccccc12`: the inhibition in test [1] is 19.3%.

As to `Cc1ncc(CO)c(/C=N/NC(=S)Nc2ccc(Cl)c(Cl)c2)c1O`, the inhibition in test [1] is 6.06%.

As to `CCc1cccc2c(C(=O)COC(=O)c3ccc([N+](=O)[O-])s3)c[nH]c12`, the inhibition in [1] is 24.6%.

`Cc1ccc(NCC(O)C(O)C(O)CO)c(N=Nc2ccccc2)c1C` (stereo not drawn): the inhibition in test [1] was 50.7% (active).

Consider `COc1ccc(/C=C2\Sc3ccc(C(=O)N4CCN(Cc5ccccc5)CC4)cc3N(C)C2=O)cc1OC`, for which the inhibition in test [1] was 46.9% (active).

Regarding `N#C/C(=N\Nc1cccc([N+](=O)[O-])c1)C(=O)c1ccc(Br)cc1`, the values for the inhibition in [1], in test [2] and in [3] were 29.5% (active), 4.19% and 26.8%, respectively.

For the compound `CCN(CC)S(=O)(=O)c1ccc(N/N=C/c2ccc(O)cc2O)nc1`, the inhibition in test [1] was 35% (active); in test [2] it was 68.3% (active); in test [3], 67.3% (active); in test [4], 63.5% (active); in test [5], 58.3% (active).

Turning to `Cc1ccc(C(C)C)c(OCc2ccc(C(=O)N/N=C/c3ccc(O)cc3O)cc2)c1`, the inhibition in test [1] is -0.21%; in test [2] it was 77.2% (active); in [3], 78.3% (active); in [4], 67% (active); in test [5] it was 77% (active); in test [6], 80.8% (active). Further, the inhibition in [7] was 100% (active); in test [8], 80.9% (active); in test [9], 71.2% (active); in test [10] it was 20.9%; in test [11] it was 68.3% (active).

In the case of `CCn1c(CSc2nnc(-c3cccnc3)n2-c2ccccc2C)nc2cc(C(=O)O)ccc21`, the inhibition in [1] was 82% (active).

With `CCn1nc([N+](=O)[O-])c(C(C#N)c2nc3cc(C(F)(F)F)ccc3s2)c(Cl)c1=O` (stereo not drawn), the inhibition in test [1] is 67.1% (active); in [2], 10.4%; in test [3], 12.3%.

Take `Cc1ccc(C(C)C)c(OCc2ccc(C(=O)N/N=C/c3cccc(O)c3O)cc2)c1`: the inhibition in test [1] was -4.31%; in test [2], 56.2% (active); in [3], 32.4% (active); in test [4], 40.4%; in test [5], 27.9% (active); in test [10] it was 34.8%. Further, the inhibition in test [11] is 83.9% (active).

In the case of `N#C/C(=C/c1ccc(N2CCCCC2)o1)C(=O)NCCc1c[nH]c2ccccc12`, the inhibition in test [1] was 22.2%; in [14] it was 150% (active); in [15], 5.73%. Further, the activation is 33.6% (active) in [12] and 52.1% (active) in [13].

In the case of `Cc1[nH]c2ccccc2c1/C=N/Nc1nc(Nc2ccccc2)nc(N2CCOCC2)n1`, the inhibition in test [1] is 34.2% (active).

As to `COc1cccc(/C=N/Nc2ccc([N+](=O)[O-])cn2)c1O`, the inhibition is 1.07% in [1], 48% (active) in test [2] and 10.2% in test [3].

On to `N#CC1=C(N)C(C#N)(C#N)C(c2cccnc2)C2CN(C(=O)OCc3ccccc3)CC=C12` (stereo not drawn), for which the inhibition in test [1] was 35.5% (active).

Take `CCCCCCC(=O)Nc1nc(C)c(-c2csc(Nc3cc(OC)ccc3OC)n2)s1`: the inhibition in [1] was 65% (active).

Consider `O=C(Nc1ccc(OC(F)(F)F)cc1)c1ccc2c(c1)no[n+]2[O-]`, for which the inhibition is 61.4% (active) in test [1], 69.4% (active) in test [16], -77.2% in test [10] and -55.7% in test [11].

For the compound `COc1cccc2c1C(=O)c1c(O)c3c(c(O)c1C2=O)C[C@@](O)(C(=O)CO)C[C@@H]3O[C@H]1C[C@H](N)[C@H](O)[C@H](C)O1`, the results for the inhibition in [1], in test [2] and in test [3] were 36.3% (active), 49.7% (active) and 87.7% (active), respectively.

Consider `Cc1cc(C)nc(SCc2ccc(C(=O)N/N=C/c3cccc(O)c3O)cc2)n1`, for which the inhibition in [1] is -47%; in [2] it was 28.5%; in test [3], 38.9% (active); in [4], 27.1%; in [5], 23.9%.

Turning to `Cc1ccc(Nc2nc(-c3ccc(O)cc3O)cs2)nc1`, the inhibition in test [1] was 34% (active); in test [16], 50.7% (active).

Consider `CC1(OC(=O)c2cnc3ccccc3n2)C(=O)C=C2C=C(C3CC3)OC=C2C1=O` (stereo not drawn), for which, in test [1], the inhibition was 23.9%.

Regarding `Cn1nc(-c2ccccn2)nc2c(=O)n(C)c(=O)nc1-2`, the inhibition was 45.9% (active) in [1]; 74.8% (active) in test [2]; 62% (active) in test [3]; 3.11% in test [4]; 53.1% (active) in test [5]; 56.7% (active) in test [6]. For the same compound, the inhibition was 58.9% (active) in test [7]; 73.7% (active) in [8]; 75.1% (active) in test [9]; 13.4% in [10]; 70.7% (active) in test [11].

For `COc1cccc(N2CCN(c3ncnc4c3[nH]c3ccc(F)cc34)CC2C)c1` (stereo not drawn), the inhibition in test [1] was 26.7% (active); in [2] it was 95.2% (active); in test [3], 93.4% (active); in test [4], 86.7% (active); in test [5], 91.8% (active); in test [6], 93.4% (active). The inhibition in test [7] is 108% (active); in [8] it was 97.8% (active); in test [9] it was 97.2% (active); in test [10] it was 95.4% (active); in test [11], 99.5% (active).
